Source: PubChem BioAssay (National Center for Advancing Translational Sciences (NCATS))
Hits are enriched below; roughly 11% of the tested compounds scored in any of these assays.
HPGD inh – blocks human HPGD enzyme activity. P15428. Potency, µM, for the others: at the top dose activity change, negative = inhibition, most hits filed as inhibitors. 4.3% of 150,000 active. purified HPGD, NADH fluorescence kinetic, PGE2 substrate; active = well fitted inhibition curve with a large enough effect, not every such curve was filed as active; inconclusive = small, poorly fitted or top-dose-only effect, or another doubt; inactive = no such curve, though single readings can be large or run the other way; note: potency is the fitted concentration of half-maximal effect
Target sequence (P15428 whole entry, looked up): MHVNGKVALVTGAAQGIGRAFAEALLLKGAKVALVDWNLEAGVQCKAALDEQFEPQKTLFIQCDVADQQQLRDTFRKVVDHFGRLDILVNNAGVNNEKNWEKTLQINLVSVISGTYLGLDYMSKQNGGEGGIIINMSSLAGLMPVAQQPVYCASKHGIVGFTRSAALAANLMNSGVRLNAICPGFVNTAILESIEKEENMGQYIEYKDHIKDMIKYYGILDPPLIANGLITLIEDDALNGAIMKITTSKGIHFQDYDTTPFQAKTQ
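20 nM HPGD preincubated 15 min at room temperature with compound in 50 mM Tris-HCl pH 8, 0.01% Tween 20. Started with 1 mM NAD+ and 30 uM prostaglandin E2; NADH fluorescence (360/450 nm) read 5 times over 30-s intervals, last minus first.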
ALOX12 inhib – 12-hLO (ALOX12) enzyme inhibition. P18054. purified 12-hLO, xylenol orange hydroperoxide absorbance. Potency, µM (doses to about 57.1 µM), inactives show top-dose activity change, negative = inhibition, most hits filed as inhibitors. 0.12% of 150,000 active. AID 1452; note: potency is the fitted concentration of half-maximal effect; nearly all actives have a fitted effect of over 55% in size
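Purified human 12hLO (150 nM), preincubated 15 min with compound, then 40 uM arachidonic acid for 30 min, room temperature, Hepes pH 7.0 with 0.01% Triton X-100. Hydroperoxide detected by ferrous iron/xylenol orange; 573/405 nm absorbance ratio gives reaction progress.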
ALDH1A1 block – blocks purified human ALDH1A1 activity | Potency, µM (doses to about 75.3 µM), for inactives: top-dose activity, negative = inhibition, hits mostly inhibitors | Purified ALDH1A1, NADH fluorescence, propionaldehyde substrate | 7.3% of 220,000 active | P00352 | AID 1030; active = well fitted inhibition curve with a large enough effect, not every such curve was filed as active; inconclusive = small, poorly fitted or top-dose-only effect, or another doubt; inactive = no such curve, though single readings can be large or run the other way;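 note: potency is the fitted concentration of half-maximal effect; plate controls were no enzyme wells and a reference inhibitor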
IMPase Li cell – cell-permeable IMPase inhibitors with lithium potentiation; CHO-M1 cells, IP1 TR-FRET (IP-One), carbachol + lithium; Potency, µM (titrated, usually from 59.4 µM), for inactives: at the highest dose activity, negative = IMPase inhibition, hits mostly inhibitors; 0.35% of 210,000 active;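 note: IP1 builds up when IMPase is blocked and the TR-FRET signal falls; potency is the fitted concentration of half-maximal effect; plate controls were basal vehicle for no effect and high inhibitor control for full effect; nearly all actives have a fitted effect of over 50% in size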
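Test compounds were applied to CHO-M1 cells previously cultured for 16–30 h at 2000 per well. A small lithium amount accompanied them; after 30 min at 37C, IP1 was quantified by TR-FRET.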
IMPase inh – cell-permeable inhibitors of inositol monophosphatase (IMPase); P97697; CHO-M1 cells, IP1 accumulation, HTRF TR-FRET ratio; inhibition (IP1 accumulation), % at 46.1 µM; 120,000 tested, under 10 active; active = well fitted curve in the direction sought with a large enough effect in the signal ratio, not every such curve was filed as active; inconclusive = small, poorly fitted or top-dose-only effect, or a change in a side signal; inactive = no such curve, though single readings can be large or run the other way; the % refers to the signal ratio;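 note: cells stimulated with carbachol in lithium chloride buffer; plate controls were DMSO basal wells for no effect and reference inhibitor wells for full effect; higher means more IMPase inhibition seen as more IP1 and lower FRET ratio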
Target sequence (P97697 whole entry, looked up): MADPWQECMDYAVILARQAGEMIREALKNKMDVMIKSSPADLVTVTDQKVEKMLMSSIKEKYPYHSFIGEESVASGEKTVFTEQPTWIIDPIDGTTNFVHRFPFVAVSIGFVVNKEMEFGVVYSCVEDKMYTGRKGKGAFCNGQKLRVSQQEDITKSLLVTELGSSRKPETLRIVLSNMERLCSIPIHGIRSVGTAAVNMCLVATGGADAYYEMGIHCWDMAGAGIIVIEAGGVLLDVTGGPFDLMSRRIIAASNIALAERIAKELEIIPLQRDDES
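Measured: the HTRF emission ratio (665/620 nm) plus the 620 nm donor channel, each fitted to the Hill equation to give AC50. Cells were CHO-M1 given compounds up to 46 uM and a 30 min carbachol stimulation at 37C.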
PNC assembly inh – perinucleolar compartment assembly inhibition; 3.1% of 140,000 active; PC3M PTB-GFP, PNC prevalence imaging, 16 h; active compounds read low; activity change (PNC), negative = inhibition, % at 10 µM; AID 2417;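 active = readout at or below -70, meaning at least 70% loss of cells showing the perinucleolar compartment, a nuclear body marking cancer cells; inconclusive = readout between -30 and a set limit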;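 note: plate controls were DMSO wells for no effect and camptothecin positive control wells for full effect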
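Read-out is percentage of cells bearing a perinucleolar compartment, from automated 20x imaging of fixed, Hoechst-stained PC3M PTB-GFP cells. Cells were seeded 4 h, then exposed 16 h to compound (23 nl of library stock) in duplicate plates.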
An asterisk follows results filed as active; u = inconclusive; x = no result given; [ ] = another dose, or the depositor's remark. Unless noted, calls come from the whole dose curve; as a rule, active = well fitted curve in the direction sought with a large enough effect; inconclusive = small, poorly fitted or top-dose-only effect, or another doubt; inactive = no such curve, though single readings can be large; an effect the other way counts as inactive or inconclusive. Unless noted, % is set by controls: 0 for no effect and ±100 for the full control effect.

SMILES | HPGD inh | ALOX12 inhib | ALDH1A1 block | IMPase Li cell | IMPase inh | PNC assembly inh
S=c1[nH]nc(COc2ccccc2)n1/N=C/c1ccc(Br)s1 | 10µM* | -28% | u | 12%[38.3 µM] | 3 | 51
CCNC(=S)NNC(=S)NCc1ccccc1 | 28µM* | u | -3% | -13% | x | -9
COc1ccc(C(=O)NC(=S)Nc2cccnc2)cc1OC | x | x | u | -6% | x | x
Cc1ccc(NC(=O)COC(=O)/C=C/c2cccs2)cc1 | 28µM* | -4% | 11% | -2% | x | u
O=C(CCc1ccc(O)cc1)c1c(O)cc(O)cc1O | 35µM* | -9% | -13% | 17% | 0 | x
O=[N+]([O-])c1cc([N+](=O)[O-])c2c(=Nc3ccccc3)n(-c3ccccc3)n(O)c2c1 | x | x | 0.35µM* | 24% | x | x
COc1ccccc1-c1cc(NCc2ccccc2)ncn1 | x | x | u | -1% | x | x
COc1ccc(C(=O)CSc2nc(C(C)(C)C)nc3ccccc23)cc1 | x | x | 14µM* | 11% | x | x
COC(=O)c1ccc(-c2ccc(C(=O)N3CCCN(C)CC3)cc2)cc1 | 1.3µM* | 5% | 14% | -7%[38.3 µM] | 4 | -4
O=C(O)c1cc(NN=Nc2cccc([N+](=O)[O-])c2)cc([N+](=O)[O-])c1 | x | x | 20µM* | x | x | x
Cc1ccc(/C=C/C(=O)NCc2cccs2)cc1 | 14µM* | 1% | u | 3% | x | -16
CCOC(=O)OCC | -11% | -3% | u | 10% | x | x
COc1ccccc1-c1nccc(-n2ccnc2)n1 | -7% | 0% | 11% | 3% | x | x
COCCn1c(=O)c(-c2cc(F)cc(F)c2)nc2cnc(Oc3ccc(OC)cc3)nc21 | -24% | -2% | 0% | 1% | x | x
O=C(NCc1ccco1)c1nc2ccccc2s1 | u | 0% | u | 20%[38.3 µM] | -5 | 27
O=C(O)CNc1nc(-c2ccccc2)c2cc([N+](=O)[O-])ccc2n1 | -21% | 1% | 18µM* | 5% | 16 | 13
NCCOc1ccccn1 | -14% | 5%[11.4 µM] | 5%[13.5 µM] | 2% | x | x
Cc1ccccc1NC(=O)C1c2cccc[n+]2CC(=O)N1c1c(C)cccc1C (stereo not given) | -22% | -12% | 11µM* | -5%[38.3 µM] | 4 | u
CSc1nsc(/C=C/Nc2ccc(Cl)cc2)c1C#N | -24% | -24% | 7.9µM* | -25%[38.3 µM] | 5 | 29
Cn1c(=O)c2c(nc(N3CCOCC3)n2CC(=O)c2ccccc2)n(C)c1=O | -14% | 0% | -1% | -5%[38.3 µM] | -5 | u
CC(C(=O)NC1CCCC1)N(C(=O)c1snc(C(N)=O)c1N)c1ccc2c(c1)OCCO2 (stereo not given) | -20% | -8% | 13µM* | 2%[38.3 µM] | -1 | 31
O=c1c(-c2ccc(F)cc2)nc2cnc(Oc3ccccc3)nc2n1Cc1cccs1 | x | x | u | 1% | x | x
Cc1cccc2cc(C#N)c(SCC(=O)NCC3CCCO3)nc12 (stereo not given) | u | -3% | 3% | 0% | u | -21
S=c1[nH]nc(-c2ccco2)n1/N=C/c1ccc(Cl)cc1Cl | 2.2µM* | 2% | u | -6%[38.3 µM] | -1 | -1
COc1cccc(CS(=O)(=O)c2nnnn2C2CCCCC2)c1 | -2% | x | 1% | -4% | x | x
SMILES | HPGD inh | ALOX12 inhib | ALDH1A1 block | IMPase Li cell | IMPase inh | PNC assembly inh
Cc1ccc(-n2c(=S)[nH]c3c(oc4ccccc43)c2=O)cc1 | x | 0% | 8% | x | u | 23
Nc1ncnc2nc(N3CCN(CCO)CC3)[nH]c12 | -3% | 0%[11.4 µM] | 2%[13.5 µM] | 18% | x | x
Fc1ccc(/C=N/NC(=S)Nc2cccnc2)cc1 | x | x | 22µM* | 5% | x | x
O=C(CCN1C(=O)CSC1=O)Nc1ccc(Br)cc1 | -10% | 3% | 8% | -1% | 3 | -100*
CCCn1c(SCC(=O)NC(=O)NC(C)(C)C)n[nH]c1=O | x | x | 5% | 6% | x | x
O=C1[C@H]2[C@H]3[C@H](O)[C@H](O)C/C(=N/OCc4ccccc4)[C@H]3CC[C@@H]2C(=O)N1c1cccc(Oc2ccccc2)c1 | x | x | 2%[13.5 µM] | x | x | x
CNC(=O)CSc1nc2nc(C)cc(C)n2n1 | -18% | 6% | -16% | -11%[38.3 µM] | -1 | -11
N#Cc1nc(Cc2ccccc2)oc1NCc1ccccc1 | 14µM* | -5% | -3% | 3% | 23 | 221
CCn1ncc(/C=N/NS(=O)(=O)c2ccc(Cl)cc2)c1C | -4% | 0% | -11% | -5%[38.3 µM] | 1 | 14
COc1cc(/C=N/NC(=O)c2ccc(O)cc2)ccc1Oc1ccc([N+](=O)[O-])cn1 | 22µM* | -8% | 18% | -14% | u | u
Cn1c(SCC#N)nnc1-c1ccc2c(c1)OCO2 | -5% | 3% | -9% | 8% | 0 | -119*
CN1CCN(c2ncc3nc(CCc4ccccc4)c(=O)n(C4CC4)c3n2)CC1 | x | x | u | 10% | x | x
CCOC(=O)Cn1nnc(-c2ccccc2)n1 | -13% | 3% | 2% | 2% | -8 | -100*
CSc1sc(C(=O)NCC2CC2)c(-c2cccs2)c1C#N | x | x | 8.9µM* | x | x | x
O=C(Nc1cccc(F)c1)N1CC[C@@]2(CCCN(C(=O)c3cccc(F)c3)C2)C1 | -4% | 3% | 8% | -1% | x | x
CCc1ccccc1NC(=O)Cc1c(C(=O)O)[nH]c2ccc(Cl)cc12 | x | x | x | x | 7 | x
O=[N+]([O-])c1cccc(-c2n[nH]c(=S)n2Cc2ccccc2)c1 | 25µM* | -3% | u | -2% | x | -12
Cc1ccc(N[C@H](c2ccccc2)c2ccc3cccnc3c2O)cc1 | -7% | -19%[11.4 µM] | u | -10% | x | x
CC(=O)c1ccc(NC(=O)C(C)OC(=O)c2ccc(NS(=O)(=O)c3ccc(F)c(F)c3)cc2)cc1 (stereo not given) | -11% | -8% | -11% | 2% | x | -100*
CCCCn1c(CCC)nc([N+](=O)[O-])c1Sc1ccc(Cl)cn1 | -15% | -7% | 7.1µM* | 27% | 20 | u
O=Cc1c(N2CCOCC2)nc2ccccn2c1=O | x | x | -2% | 7% | x | x
CC1CCN(C(=O)c2cc(-c3ccccc3O)on2)CC1 | 14µM* | -8% | 14µM* | 15%[38.3 µM] | 2 | u
CC(=O)O[C@@H]1C(CO[Si](C)(C)C(C)(C)C)=C(Br)C(=O)[C@@H]2O[C@]12C | u | x | -11% | 3% | x | x
Cc1ccc(/C=C/C(=O)N2CCCC(C)C2)cc1 (stereo not given) | 1.6µM* | -1% | u | -1% | x | -20
CCOC(=O)c1c(NC(=S)Nc2ccc(OCC)cc2)sc2c1CCN(C)C2 | x | x | 24µM* | x | x | x
O=C(CSc1nnc(-c2cccnc2)n1Cc1ccco1)c1ccc2ccccc2c1 | -22% | -4% | u | 5%[38.3 µM] | 3 | 19
